The campaign covered roughly 350,000 compounds. About 5,500 (1.6%) were called active.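 The calls were made as follows: active = significant combined selectivity score with lowered wild-type GFP, culture density cut under 30%, mutant RFP and density less affected; inactive = any of these conditions unmet.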 The entries come from a sample that favours actives as a whole.

The nature of this experiment: GFP drop in mixed WT/humanized-ribosome E. coli culture – GFP/RFP fluorescence, OD600, single point, bacterial rRNA inhibitor project, primary screen (AID 720706). Particulars: E. coli WT GFP vs humanized-ribosome RFP mutants, 24 h; GFP signal change (wild-type ribosome): stronger effect = lower value, DMSO median 0, no signal -100; OD600 change: measured here: OD600 growth, DMSO median 0, no signal -100; RFP signal change: measured here: RFP humanized mutant strains, DMSO median 0, no signal -100, concentration not given here.
In the case of `O=C(OCC(=O)c1c[nH]c2ccccc12)c1cccc(O)c1`, the GFP signal change (wild-type ribosome) is -42.8% (inactive), the OD600 change was -45.1% and the RFP signal change was -14.1%.
On the same counts, the results for `CCNC(=O)Nc1ccc2c(c1)C(=O)N(C)[C@H]1CC[C@H](CC(=O)NCC3CCCCC3)O[C@@H]1CO2` are -0.861% (inactive), -5.67% and 0.251%.
For `COc1ccc2oc(=O)cc(CN3CCOCC3)c2c1`, in that order: 18.2% (inactive), 14.8% and 0.523%.
For `CN(C)CCCNC(=O)/C=C/c1ccc(OCc2c(F)cccc2Cl)cc1`, in that order: -45.5% (active), -31% and -4.52%.
As to `CC(C)NC(=O)N(C)C[C@H]1Oc2c(cccc2N(C)C)C(=O)N(C)C[C@H]1C`, the GFP signal change (wild-type ribosome) is 3.79% (inactive), the OD600 change amounted to 5.03% and the RFP signal change was -1.64%.
`CCc1cc(C(=O)OC)c(NC(=O)CC2Sc3ccc(C(F)(F)F)cc3NC2=O)s1` (stereo not drawn): the GFP signal change (wild-type ribosome) is 0.188% (inactive), the OD600 change is 4.88% and the RFP signal change worked out at -2.55%.
Consider `O=C(Cc1ccc(Cl)cc1)NC(=S)Nc1ccccc1O`, for which the GFP signal change (wild-type ribosome) is 6.71% (inactive), the OD600 change came out at -1.88% and the RFP signal change stood at 5.02%.
For `CN(/N=C/c1ccccc1)C(=S)c1ccccc1`, in that order: -28.9% (active), -13.5% and -2.92%.
On the same counts, the results for `C[C@H]1CN([C@@H](C)CO)C(=O)c2cc(-c3ccncc3)cnc2O[C@@H]1CN(C)C(=O)C1CCCCC1` are 0.821% (inactive), 4.66% and -3.44%.
Consider `CCc1cccc(NC(=O)CCNS(=O)(=O)c2cccc3nonc23)c1`, for which the GFP signal change (wild-type ribosome) is -13.3% (inactive), the OD600 change is -12.7% and the RFP signal change was 18.6%.
Take `CN1CCCCN2[C@H](CO)[C@H](c3ccc(-c4ccc(F)cc4)cc3)[C@@H]2C1`: the GFP signal change (wild-type ribosome) was 3.95% (inactive), the OD600 change worked out at 2.06% and the RFP signal change is -2.51%.
Turning to `NN=C(NN=Cc1ccccc1)c1ccccc1`, the GFP signal change (wild-type ribosome) is 3.05% (inactive), the OD600 change turned out to be 19.4% and the RFP signal change is -0.189%.
For `O=S1(=O)CC(N2CCN(Cc3ccccc3F)CC2)CN1Cc1cn(Cc2ccccc2)nn1` (stereo not drawn), in that order: 15% (inactive), 11.5% and 0.47%.
As to `CN(c1ccccc1)S(=O)(=O)c1ccc(C(=O)NCc2cccnc2)cc1`, the GFP signal change (wild-type ribosome) is -0.96% (inactive), the OD600 change was -21.8% and the RFP signal change is 0.05%.
As to `Cc1noc(C)c1S(=O)(=O)N(C)C[C@@H]1OCCCC[C@H](C)Oc2ccc(NC(=O)CCC(F)(F)F)cc2C(=O)N([C@H](C)CO)C[C@H]1C`, the GFP signal change (wild-type ribosome) was -0.425% (inactive), the OD600 change is 1.3% and the RFP signal change was 2.1%.
With `C[C@H]1CN([C@@H](C)CO)C(=O)c2cc(NC(=O)Nc3ccc4c(c3)OCO4)ccc2O[C@H]1CN(C)S(=O)(=O)c1ccc(F)cc1`, the GFP signal change (wild-type ribosome) was -3.35% (inactive), the OD600 change was -0.035% and the RFP signal change amounted to 3.46%.
`CC(C)(C)OC(=O)N1CCC(C(=O)Nc2cccc(C(=O)NCCc3ccccc3)c2)CC1`: the GFP signal change (wild-type ribosome) was 2.29% (inactive), the OD600 change is 6.05% and the RFP signal change was determined as 0.0785%.
In the case of `O=C(CCCN1CCc2[nH]c3ccc(F)cc3c2C1)c1ccc(F)cc1`, the GFP signal change (wild-type ribosome) is -28.2% (active), the OD600 change was -21.9% and the RFP signal change was 3.29%.
On the same counts, the results for `Clc1ccc(C[n+]2cc(-c3ccccc3)n3c2CCC3)cc1` are 2.79% (inactive), -1.72% and -0.921%.
For `C[C@@H]1CN([C@H](C)CO)C(=O)c2cc(-c3ccncc3)cnc2O[C@H]1CN(C)C`, in that order: -0.119% (inactive), 3.91% and 0.159%.
As for `Nc1ccn([C@@H]2O[C@H](C(=O)N[C@H]3CCCCNC3=O)[C@@H](O)[C@H]2O)c(=O)n1`, the GFP signal change (wild-type ribosome) was 23% (inactive), the OD600 change is 2.48% and the RFP signal change turned out to be 2.71%.
For `C[C@@H]1CN([C@H](C)CO)C(=O)c2ccccc2-c2ccccc2CO[C@H]1CN(C)S(=O)(=O)c1ccsc1`, in that order: -0.618% (inactive), -1.1% and -2.79%.
On the same counts, the results for `CN1c2ccc([N+](=O)[O-])cc2C(C)(C)C12C=Cc1cc(C(=O)O)ccc1O2` (stereo not drawn) are -34.2% (active), -21.4% and -10.7%.
On the same counts, the results for `Fc1cccc2ncnc(OCc3ccccc3)c12` are -30.9% (active), -18% and -2.44%.
For `Cc1cc(NC(=O)c2cc3ccccc3o2)no1`, the GFP signal change (wild-type ribosome) was -2.45% (inactive), the OD600 change came out at 5.97% and the RFP signal change is 7.13%.
With `COc1ccc(CNC(=O)/C(C#N)=C/c2cccc(OC)c2OC)cc1`, the GFP signal change (wild-type ribosome) was -12.3% (inactive), the OD600 change worked out at -6.5% and the RFP signal change is 1.12%.
In the case of `N#Cc1ccc(-c2ccc(C3[C@@H]4CN(S(=O)(=O)c5cccc(Cl)c5)C[C@H]3N4)cc2)cc1` (stereo partly drawn), the GFP signal change (wild-type ribosome) is -35.6% (inactive), the OD600 change is -51% and the RFP signal change was -3.29%.
In the case of `COc1cccc(NC(=O)N[C@H]2C=C[C@@H](CC(=O)Nc3ccc(-c4ccccc4)cc3)O[C@@H]2CO)c1`, the GFP signal change (wild-type ribosome) was -12.2% (inactive), the OD600 change was -10.6% and the RFP signal change is 2.22%.
For `CSc1ccccc1OCc1cc(C(=O)N(C)CCc2c(C)n[nH]c2C)no1`, in that order: -27.9% (inactive), -25.7% and -4.44%.
With `Cc1nn(-c2ccccc2)c(Cl)c1/C=C/C(=O)c1ccc(O)cc1`, the GFP signal change (wild-type ribosome) was -25.9% (active), the OD600 change is -19.6% and the RFP signal change came out at -0.656%.
As for `COc1ccc2c3c(n(C)c2c1)[C@H](CO)NCC31CN(S(=O)(=O)c2cccc(C)c2)C1`, the GFP signal change (wild-type ribosome) was -0.56% (inactive), the OD600 change amounted to -33% and the RFP signal change was 8.22%.

For the origin of these results see PubChem BioAssay AID720706 (Broad Institute, 2013).
